Laboratory results taken from article PMC5540273 (PLoS ONE, 2017).

Experiments:
Conditions in all cases: concentration: 1 μM, replicates: in singlicate; n = 1
TIE2 = tested on: T1, TIE2
T1 construct: gene TEK

TLK1 = tested on: TLK1
TLK2 = tested on: TLK2
TNIK = tested on: TNIK
TNK1 = tested on: TNK1
TNK2 = tested on: TNK2
TNNI3K = tested on: TNNI3K
TRKA = tested on: T2, TRKA
T2 construct: gene NTRK1

TRKB = tested on: TRKB
TRKC = tested on: T3, TRKC
T3 construct: gene NTRK3
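Further: KINOMEscan kinase panel screen.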

Compound	%Inh (TIE2)	%Inh (TLK1)	%Inh (TLK2)	%Inh (TNIK)	%Inh (TNK1)	%Inh (TNK2)	%Inh (TNNI3K)	%Inh (TRKA)	%Inh (TRKB)	%Inh (TRKC)
COC(=O)c1c(-c2ccccc2)c2cc(Br)ccc2c(=O)n1Cc1ccc(NC(=O)CCC(=O)O)cc1	0%	19%	0%	0%	17%	0%	0%	0%	0%	35%
OCCCNc1nccc(-c2c(-c3cccc(C(F)(F)F)c3)nn3cc(C(F)(F)F)ccc23)n1 [GW630813]	0%	6%	0%	3%	0%	0%	0%	0%	7%	3%
CCC(=O)c1c(-c2ccccc2)c2cc(Cl)ccc2c(=O)n1Cc1cc(S(C)(=O)=O)n(CC(F)F)n1	2%	0%	0%	0%	0%	0%	0%	0%	0%	1%
Cn1c(=O)c(F)c(Nc2ccc(I)cc2F)c2c(=O)n(OC[C@H](O)CO)cnc21	9%	0%	0%	0%	29%	0%	4%	0%	0%	0%
O=c1cc(N2CCOCC2)nc2n(Cc3ccc(F)c(Cl)c3)ccn12 [GSK2297099]	0%	11%	22%	0%	0%	10%	0%	0%	0%	0%
O=C1NC(=O)C(c2ccccc2)=C1Nc1cccc(O)c1 [SB-390534]	13%	26%	98.4%	16%	5%	0%	4%	0%	0%	37%
O=C(Nc1n[nH]c2nc(-c3ccccc3)c(Cl)cc12)C1CC1 [SB-734909]	15%	0%	6%	8%	0%	0%	0%	0%	0%	0%
O=C(NCCNc1ccnc(Nc2ccc(F)cc2)n1)Nc1ccc2c(c1)OCO2 [GSK1379882]	0%	22%	20%	0%	0%	9%	0%	4%	0%	17%
CCC(=O)c1c(-c2ccccc2)c2cc(Cl)ccc2c(=O)n1Cc1cc(S(C)(=O)=O)n(CCC(C)(C)O)n1	5%	1%	0%	2%	28%	0%	13%	0%	0%	31%
Nc1nccc2scc(-c3ccc4c(c3)CCN4C(=O)Cc3ccccc3)c12 [GSK2576924]	13%	22%	3%	0%	0%	0%	0%	49%	0%	0%
Cc1cc(Nc2nc(-c3cccc(C)n3)nc3ccccc23)ccn1 [GW872411]	13%	0%	15%	13%	25%	0%	0%	0%	0%	0%
Cl.c1ccc(Cn2cnc3cc(Nc4ncnc5ccccc45)ccc32)cc1 [GW272142]	0%	0%	0%	0%	0%	15%	0%	0%	0%	0%
COc1cc2ncn(-c3cc(OCc4ccc(S(C)(=O)=O)cc4)c(C(N)=O)s3)c2cc1OC [GW869979]	0%	5%	0%	37%	5%	18%	0%	50%	31%	44%
CCC(=O)c1c(-c2ccccc2)c2cc(Cl)ccc2c(=O)n1Cc1ccc(C(=O)O)cc1	0%	0%	0%	0%	0%	0%	0%	0%	0%	0%
COc1cc(Nc2nccc(N3CCC(NC(=O)C4COc5ccccc5O4)C3)n2)cc(OC)c1OC (stereo not shown) [GSK1379761]	0%	8%	0%	0%	28%	6%	0%	77%	31%	61%
CCCC(=O)Nc1n[nH]c2ncc(-c3cccc4ccccc34)cc12 [SB-642057]	0%	32%	100%	0%	0%	4%	5%	0%	0%	0%
Nc1ncnc2c1ncn2-c1cccc2ccccc12 [SKF-97184]	0%	0%	18%	10%	0%	0%	0%	25%	0%	6%

Compound	%Inh (TIE2)	%Inh (TLK1)	%Inh (TLK2)	%Inh (TNIK)	%Inh (TNK1)	%Inh (TNK2)	%Inh (TNNI3K)	%Inh (TRKA)	%Inh (TRKB)	%Inh (TRKC)
O=C(Nc1n[nH]c2nc(-c3ccccc3)c(Br)cc12)C1CC1 [SB-708998]	11%	0%	0%	14%	0%	10%	0%	28%	0%	11%
COc1cc2ncn(-c3cc(OCc4ccncc4)c(C(N)=O)s3)c2cc1OC [GSK336313]	7%	0%	0%	13%	0%	5%	0%	0%	0%	0%
Cl.NS(=O)(=O)c1cccc(Nc2cc(-c3ccc(F)cc3)n[nH]2)c1 [GW824645]	2%	0%	0%	45%	0%	0%	0%	40%	44%	31%
C[C@@H]1CC[C@H](C(=O)NC2CCCCC2)CN1c1cc(-c2ccc3c(N)n[nH]c3c2)nc(N)n1 [GSK2291363]	0%	5%	0%	8%	0%	18%	5%	9%	0%	0%
COc1cc2ncn(-c3cc(OCc4ccncc4Br)c(C(N)=O)s3)c2cc1OC [GW854278]	6%	18%	0%	39%	33%	0%	18%	0%	0%	7%
Cc1ccc(-c2ccc3c(ccc4sc5c(c43)NC[C@@H](C)N=C5N(C)C)n2)cn1	0%	0%	0%	2%	34%	0%	0%	0%	0%	0%
Cc1nn2c(=O)cc(N3CCOCC3)nc2n1Cc1cccc(Cl)c1Cl [GSK2342769]	0%	0%	0%	0%	0%	16%	5%	0%	0%	4%
COc1cccc(-n2cnc3c(N)ncnc32)c1 [SKF-97416]	0%	2%	19%	15%	0%	0%	0%	45%	48%	33%
COc1cc2nccc(Nc3cccc(Oc4ccccc4)c3)c2cc1OC.Cl [GW284543]	12%	0%	0%	0%	0%	12%	10%	34%	5%	2%
Cc1nnc(-c2ccc3ncn(-c4ccc(S(C)=O)cc4)c3c2)o1 (stereo not shown)	11%	23%	0%	11%	4%	0%	7%	0%	0%	0%
Cc1nc(N(C)[C@H]2CN(C(=O)CC#N)CC[C@H]2C)c2cc[nH]c2n1	3%	3%	7%	0%	3%	11%	0%	17%	0%	0%
CN(C)c1cc(-c2ccc3c(N)n[nH]c3c2)nc(N)n1 [GSK2219329]	0%	9%	0%	0%	0%	1%	0%	0%	0%	0%
FC(F)(F)c1ccc(-c2ncn(CCCN3CCOCC3)c2-c2ccncc2)cc1 [SB-217780]	6%	0%	0%	0%	1%	0%	0%	14%	0%	0%
CCn1c(-c2nonc2N)nc2ccccc21 [SB-693162/GW549034]	0%	5%	0%	0%	0%	0%	0%	20%	43%	15%
CCn1c(-c2ccoc2)nc2cnccc21 [SB-733887]	7%	0%	0%	0%	0%	3%	11%	0%	41%	13%
CN1C(=O)C(Nc2ccccc2)=C(c2ccccc2)C1=O [SB-300079]	0%	3%	41%	7%	0%	0%	0%	0%	9%	11%
COc1cc2ncn(-c3cc(OCCCc4ccccc4)c(C(N)=O)s3)c2cc1OC [GSK205189]	0%	0%	0%	22%	12%	7%	0%	55%	0%	24%
